The record followed here is PubChem BioAssay.

One assay concerns the target Albumin (Bos taurus) (UniProt P02769). As to the kind of experiment: bovine serum albumin binders on microarray, profiling panel, artefact control for SMM control protein annotation, biochemical, small-molecule microarray, Alexa647 label, 635/667 nm fluorescence (AID 1118).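 Also: score merges 667 nm emission intensity and signal-to-noise per printed compound spot.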 The settings on record: BSA-A647 binding, fluorescence 635 nm, higher = more signal.
The nature of assay [1]: small-molecule microarray binders of probe aXIP, primary screen, biochemical, NeuroSMM set, 635/667 nm fluorescence (AID 1119).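 Also: probe is the protein aXip251-270 applied at 1 µg/mL to compound-printed slides; binding of probe to printed compounds measured as 667 nm fluorescence plus signal to noise.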 As to conditions: higher = more signal, called active from +8 up or from −8 down.
Assay [2] in a line: small-molecule binders of probe aNOTCH3, primary screen, biochemical, small-molecule microarray, 635/667 nm fluorescence (AID 1120).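 Also: probe is a biotin-tagged antibody raised against NOTCH3 rather than NOTCH3 protein; score merges spot fluorescence near 667 nm with spot signal to noise.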 The settings on record: higher = more signal.
A short description of assay [3]: small-molecule binders of probe aNOTCH2, primary screen, biochemical, small-molecule microarray, 635/667 nm fluorescence (AID 1121).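 Also: score merges feature fluorescence read at 667 nm with its signal to noise.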 As to conditions: higher = more signal.
Assay [4] deals with Carbonic anhydrase 2 (Homo sapiens) (UniProt P00918). In words: CAII small-molecule binders, profiling panel, biochemical, small-molecule microarray, Alexa647-labelled CAII (AID 1122). As to conditions: CAII-A647 binding fluorescence, higher = more signal.
Assay [5] can be described thus: COS7 lysate on small-molecule microarray, probe aHis, 635 nm (AID 1123).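 Also: z-score combines 667nm fluorescence intensity with signal-to-noise per printed compound spot.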 The settings on record: COS7 cell lysate, fluorescence, higher = more signal.
Assay [6] in a line: compound binding in COS7 lysate, probe aLAP1, primary screen, cell lysate, small-molecule microarray (AID 1124).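 Also: lysate comes from COS7 cells expressing LAP1 and is applied at 0.3 µg/mL; score merges spot fluorescence near 667 nm with signal-to-noise over triplicate slides.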 The settings on record: probe aLAP1, fluorescence, higher = more signal.
Another assay deals with Sam68 (KHDRBS1). In words: Sam68 small-molecule binders, primary screen, biochemical, small-molecule microarray, 635 nm fluorescence (AID 1125).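 Also: score merges 667 nm channel intensity with signal to noise over triplicate slides.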 The settings on record: small-molecule microarray binding, higher = more signal.
In assay [7] the test system is Chordin-like protein 2 (CHRDL2). In words: CHRDL2 small-molecule binders, primary screen, biochemical, small-molecule microarray, 635 nm fluorescence (AID 1126).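 Also: printed compound slides probed with Chrdl2 protein at 4 µg/mL for 1 h at 4 C; score merges 667 nm emission intensity with signal to noise over three replicate slides.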 As to conditions: small-molecule microarray binding, fluorescence 635 nm; higher = more signal.
In assay [8] the target is Concanavalin-A (Canavalia ensiformis) (UniProt P02866). In words: ConA small-molecule binders, primary screen, artefact control for SMM control protein annotation, biochemical, small-molecule microarray, Alexa647 label, 635 nm (AID 1127).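 Also: z combines 667 nm emission intensity with signal-to-noise across three replicate slides.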 As to conditions: ConA-A647 binding fluorescence, higher = more signal.
The nature of assay [9]: anti-His antibody binders, primary screen, artefact control for SMM control protein annotation, biochemical, small-molecule microarray, 635 nm fluorescence (AID 1128).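 Also: score merges feature fluorescence with signal-to-noise for each printed compound spot.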 As to conditions: anti-His Alexa647 antibody binding, higher = more signal.
The subject of assay [10] is Human papillomavirus type 1a E7 protein (residues 1-88). In words: HPV1a E7 small-molecule binders, primary screen, biochemical, small-molecule microarray, residues 1-88, 635 nm (AID 1129). As to conditions: small-molecule microarray binding, fluorescence 635 nm; higher = more signal.
The target of assay [11] is Focal adhesion kinase 1 (Homo sapiens) (UniProt Q05397). As to the kind of experiment: small-molecule microarray binders of FAK, primary screen, biochemical, 635/667 nm fluorescence, BSA, DTT (AID 1130).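 Also: composite of spot emission at 667 nm and signal to noise over triplicate slides.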 The settings on record: PTK2 binding, 635 nm fluorescence, higher = more signal.
In assay [12] the test system is Fibrinogen (Alexa647-labelled). As to the kind of experiment: fibrinogen binders on compound microarrays, profiling panel, artefact control for SMM control-protein annotation, biochemical, small-molecule microarray, 635/667 nm fluorescence (AID 1131).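 Also: z-score merges 667 nm fluorescence with per-spot signal-to-noise over triplicate slides.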 The settings on record: fibrinogen-A647 binding fluorescence, higher = more signal.
Assay [13] deals with Follistatin (Homo sapiens) (UniProt P19883). As to the kind of experiment: follistatin binders on small-molecule microarrays, primary screen, biochemical, small-molecule microarray, 635/667 nm fluorescence (AID 1132). The settings on record: FST binding, 635 nm fluorescence, higher = more signal.
The target in assay [14] is Fibroblast growth factor 2 (Homo sapiens) (UniProt P09038). As to the kind of experiment: FGF2 binders on small-molecule microarrays, primary screen, biochemical, small-molecule microarray, 635/667 nm fluorescence (AID 1133). The settings on record: small-molecule microarray binding, FGF2, fluorescence 635/667; higher = more signal.
Assay [15] is described as follows: mitochondrial membrane potential change in A549 cells, profiling panel, cell-based, JC-1 fluorescence, basal, 24 h, 100 nL (AID 1138).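 Also: A549 lung adenocarcinoma cells under basal conditions with no added stimulus; test concentration not given here.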 As to conditions: higher = more signal.
Another assay concerns Lefty1. As to the kind of experiment: Lefty1 binders on small-molecule microarrays, primary screen, biochemical, small-molecule microarray, 635/667 nm fluorescence (AID 1139). As to conditions: small-molecule microarray binding, fluorescence 635/667; higher = more signal.
For assay [16], the system named is wheat germ agglutinin (Triticum aestivum), Alexa647-labelled. In words: wheat germ agglutinin binders on compound microarrays, profiling panel, artefact control for SMM control-protein annotation, biochemical, small-molecule microarray, 635/667 nm fluorescence (AID 1140).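 Also: score merges 667 nm feature emission with signal to noise over triplicate slides.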 The settings on record: WGA-A647 binding, 635 nm fluorescence, higher = more signal.
Assay [17] deals with Luciferin 4-monooxygenase (Photinus pyralis) (UniProt P08659). As to the kind of experiment: firefly luciferase enzyme inhibitors, primary screen, biochemical, luminescence, purified enzyme, 2006 set (AID 1141).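 Also: cell-free assay with purified firefly luciferase at 100 ng per well in PBS; test concentration not given here.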 The settings on record: SteadyGlo luminescence, 30 min, higher = more signal, called active from +8 up or from −8 down.

Calls of active or inactive are those of the source.

Follistatin (Homo sapiens), sequence (P19883 whole entry, looked up): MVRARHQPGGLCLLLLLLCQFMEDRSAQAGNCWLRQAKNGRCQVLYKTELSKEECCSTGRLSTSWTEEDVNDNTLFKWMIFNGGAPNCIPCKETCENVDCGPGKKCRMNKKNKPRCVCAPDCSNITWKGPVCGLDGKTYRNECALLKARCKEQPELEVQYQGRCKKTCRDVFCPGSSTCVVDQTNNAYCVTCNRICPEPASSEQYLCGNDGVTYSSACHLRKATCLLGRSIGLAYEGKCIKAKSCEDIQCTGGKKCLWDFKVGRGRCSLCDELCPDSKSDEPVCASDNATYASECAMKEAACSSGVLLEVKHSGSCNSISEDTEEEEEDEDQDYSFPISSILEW
Concanavalin-A (Canavalia ensiformis), sequence (P02866 whole entry, looked up): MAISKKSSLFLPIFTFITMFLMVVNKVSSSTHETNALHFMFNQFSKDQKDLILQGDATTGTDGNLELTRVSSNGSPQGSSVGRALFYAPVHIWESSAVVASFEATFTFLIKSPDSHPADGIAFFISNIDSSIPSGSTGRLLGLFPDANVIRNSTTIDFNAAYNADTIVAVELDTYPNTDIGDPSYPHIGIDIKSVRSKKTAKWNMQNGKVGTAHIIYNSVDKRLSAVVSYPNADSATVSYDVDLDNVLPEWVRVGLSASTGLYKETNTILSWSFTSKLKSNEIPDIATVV
Focal adhesion kinase 1 (Homo sapiens), sequence (Q05397 whole entry, looked up): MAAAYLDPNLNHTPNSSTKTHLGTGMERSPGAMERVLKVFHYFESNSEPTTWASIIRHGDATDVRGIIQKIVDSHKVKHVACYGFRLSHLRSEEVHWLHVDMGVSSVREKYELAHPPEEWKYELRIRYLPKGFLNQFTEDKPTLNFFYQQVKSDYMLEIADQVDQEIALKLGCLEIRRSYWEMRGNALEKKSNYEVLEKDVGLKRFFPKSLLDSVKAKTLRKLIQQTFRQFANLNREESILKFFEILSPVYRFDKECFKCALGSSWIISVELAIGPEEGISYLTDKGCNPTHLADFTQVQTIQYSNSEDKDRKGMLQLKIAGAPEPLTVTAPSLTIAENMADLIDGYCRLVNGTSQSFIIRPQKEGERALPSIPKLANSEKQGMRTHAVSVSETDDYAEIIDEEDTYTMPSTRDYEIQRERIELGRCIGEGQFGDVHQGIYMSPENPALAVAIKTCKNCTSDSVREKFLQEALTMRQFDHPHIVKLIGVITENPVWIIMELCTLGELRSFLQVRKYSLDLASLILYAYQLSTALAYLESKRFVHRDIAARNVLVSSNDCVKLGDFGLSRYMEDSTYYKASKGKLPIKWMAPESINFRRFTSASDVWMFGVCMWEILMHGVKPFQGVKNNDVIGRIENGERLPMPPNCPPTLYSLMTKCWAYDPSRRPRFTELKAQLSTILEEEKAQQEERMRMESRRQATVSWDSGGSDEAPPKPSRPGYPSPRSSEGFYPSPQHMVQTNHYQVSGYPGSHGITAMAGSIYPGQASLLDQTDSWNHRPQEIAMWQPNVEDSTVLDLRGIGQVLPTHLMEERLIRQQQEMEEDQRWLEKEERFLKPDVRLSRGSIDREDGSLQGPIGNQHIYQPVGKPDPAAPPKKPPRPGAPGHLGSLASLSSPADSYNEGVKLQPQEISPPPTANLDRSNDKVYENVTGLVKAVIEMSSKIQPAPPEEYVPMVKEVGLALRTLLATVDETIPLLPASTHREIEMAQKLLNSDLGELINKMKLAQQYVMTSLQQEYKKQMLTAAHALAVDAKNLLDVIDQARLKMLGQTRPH
Fibroblast growth factor 2 (Homo sapiens), sequence (P09038 whole entry, looked up): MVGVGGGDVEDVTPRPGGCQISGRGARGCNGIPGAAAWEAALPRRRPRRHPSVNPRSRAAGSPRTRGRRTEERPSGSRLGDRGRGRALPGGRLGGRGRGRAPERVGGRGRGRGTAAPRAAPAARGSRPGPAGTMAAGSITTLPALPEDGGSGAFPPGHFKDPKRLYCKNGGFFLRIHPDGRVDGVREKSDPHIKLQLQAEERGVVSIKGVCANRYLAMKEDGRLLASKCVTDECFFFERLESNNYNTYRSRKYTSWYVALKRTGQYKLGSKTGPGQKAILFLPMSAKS
Luciferin 4-monooxygenase (Photinus pyralis), sequence (P08659 whole entry, looked up): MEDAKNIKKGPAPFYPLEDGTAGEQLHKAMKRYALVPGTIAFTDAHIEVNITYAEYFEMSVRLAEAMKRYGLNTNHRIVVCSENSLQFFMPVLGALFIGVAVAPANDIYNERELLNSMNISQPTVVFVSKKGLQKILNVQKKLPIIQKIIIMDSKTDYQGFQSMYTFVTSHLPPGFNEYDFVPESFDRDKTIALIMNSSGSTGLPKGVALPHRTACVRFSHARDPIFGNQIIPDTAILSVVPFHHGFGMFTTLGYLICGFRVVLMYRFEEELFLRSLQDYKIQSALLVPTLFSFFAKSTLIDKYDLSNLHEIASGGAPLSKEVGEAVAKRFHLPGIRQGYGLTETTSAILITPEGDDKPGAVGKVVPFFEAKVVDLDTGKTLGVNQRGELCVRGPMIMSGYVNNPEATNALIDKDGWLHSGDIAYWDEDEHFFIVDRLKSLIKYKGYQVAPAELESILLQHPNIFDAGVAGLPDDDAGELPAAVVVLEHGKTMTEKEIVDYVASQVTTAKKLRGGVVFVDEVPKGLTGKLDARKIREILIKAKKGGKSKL
Albumin (Bos taurus), sequence (P02769 whole entry, looked up): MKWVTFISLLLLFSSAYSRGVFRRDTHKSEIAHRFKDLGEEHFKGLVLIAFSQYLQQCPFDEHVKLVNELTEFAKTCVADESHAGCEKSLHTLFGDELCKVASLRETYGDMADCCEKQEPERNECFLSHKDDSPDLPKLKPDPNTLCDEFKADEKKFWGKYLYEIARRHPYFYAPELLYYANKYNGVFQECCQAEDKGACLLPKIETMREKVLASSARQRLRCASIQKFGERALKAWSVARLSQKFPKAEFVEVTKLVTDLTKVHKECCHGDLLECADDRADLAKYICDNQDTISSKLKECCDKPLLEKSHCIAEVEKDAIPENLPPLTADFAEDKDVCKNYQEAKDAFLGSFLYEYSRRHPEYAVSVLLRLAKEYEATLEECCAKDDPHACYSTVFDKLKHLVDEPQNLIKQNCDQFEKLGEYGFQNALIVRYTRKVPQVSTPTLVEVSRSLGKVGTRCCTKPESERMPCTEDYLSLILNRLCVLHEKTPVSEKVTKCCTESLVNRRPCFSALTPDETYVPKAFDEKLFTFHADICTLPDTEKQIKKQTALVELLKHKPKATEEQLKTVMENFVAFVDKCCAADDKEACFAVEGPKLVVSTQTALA

Take `O=C(CS)NCCCCCNC(=O)[C@H]1C[C@H]2C(=O)N3CCC[C@H]3C(=O)N2[C@H]1c1ccc(O)cc1`: the composite z-score is -1.54 with Albumin (Bos taurus); -0.229 in assay [2]; -0.0304 in assay [3]; 0.729 in assay [4]; 0.0961 in [5]; 1.23 in [6]. The composite z-score in the assay with Sam68 (KHDRBS1) is -0.305; in assay [7], 0.641; in assay [8] it was -0.736; in assay [9] it was 0.215; in [10], -1.25; in assay [11], -0.384. The composite z-score in [12] was -0.743; in assay [13] it was 0.927; in [14], 0.917; with Lefty1 it was -0.0421; in assay [16], -1.68. For the same molecule, the composite Z-score in assay [1] is -0.17 (inactive). Also, the z-score in assay [15] was 1.54; in assay [17] it was -1.75 (inactive).
As to `COC(=O)C[C@H]1O[C@]2(C(=O)N(Cc3ccccc3)c3ccc(I)cc32)[C@@H](C)[C@@H]1[Si](C)(C)c1ccc(OC)cc1`, the composite z-score in the assay with Albumin (Bos taurus) was 0.298; in assay [2], -0.185; in assay [3], -0.0956; in assay [4] it was -0.228; in [5], -0.322; in assay [6], -0.0227. Further, the composite z-score is -0.879 in the assay with Sam68 (KHDRBS1); 0.0477 in assay [7]; -0.0276 in assay [8]; -0.421 in [9]; -0.807 in assay [10]; -0.172 in assay [11]. Besides, the composite z-score in [12] is -0.774; in assay [13], -0.274; in [14], -0.222; in the assay on Lefty1, -0.603; in assay [16] it was 0.322. For the same molecule, the composite Z-score in [1] is 0.167 (inactive). The results for the z-score in assay [15] and in assay [17] were 0.0578 and 0.417 (inactive), respectively.
Regarding `CCCCO[C@H]1C[C@H]2C(Br)=C[C@@]1(CO)C(=O)[C@]21CO1`, the composite z-score with Albumin (Bos taurus) was -1.23; in assay [2], -0.0647; in assay [3] it was -0.201; in assay [4], -0.548; in assay [5], 0.124; in assay [6], -0.139. Also, the composite z-score in the assay with Sam68 (KHDRBS1) was 0.362; in assay [7], 0.569; in [8], 0.153; in assay [9], -0.487; in [10], -0.153; in [11] it was 0.692. The composite z-score in [12] is -0.46; in assay [13], 0.452; in [14], 0.0225; in the assay on Lefty1, 0.641; in assay [16], -0.283. Besides, the composite Z-score in assay [1] was -0.442 (inactive). Further, the z-score in assay [15] was 0.826; in [17], -0.553 (inactive).
Turning to `C=CC(=O)O[C@@H](Cc1ccccc1)[C@H]1C2C=CCCC=C2CN1Cc1cccc(Cl)c1` (stereo not given in full), the composite z-score is -0.421 with Albumin (Bos taurus); -0.0057 in assay [2]; -0.112 in [3]; -0.794 in assay [4]; -0.323 in assay [5]; -0.454 in assay [6]. For the same molecule, the composite z-score was -2.7 in the assay with Sam68 (KHDRBS1); -0.605 in assay [7]; -0.965 in [8]; -0.0091 in assay [9]; -2.16 in assay [10]; -0.426 in assay [11]. Moreover, the composite z-score in assay [12] was -0.327; in assay [13], -0.14; in [14] it was -0.344; in the assay on Lefty1 it was -0.697; in assay [16] it was -0.346. Also, in [1], the composite Z-score is 0.565 (inactive). In addition, the figures for the z-score in [15] and in [17] were 1.77 and -1.52 (inactive), respectively.
For `O=C(NCC(O)CO)[C@]1(Cc2ccccc2)N=C(c2ccc(OCCCO)cc2)O[C@@H]1c1ccccc1` (stereo not given in full), the composite z-score is 0.974 with Albumin (Bos taurus); 0.101 in [2]; 0.257 in assay [3]; 0.366 in [4]; 3.43 in assay [5]; 0.634 in assay [6]. For the same molecule, the composite z-score is 1.03 in the assay with Sam68 (KHDRBS1); -1.93 in assay [7]; 0.922 in assay [8]; 0.713 in [9]; 0.98 in assay [10]; 0.774 in assay [11]. Further, the composite z-score is 0.601 in assay [12]; 0.585 in assay [13]; -0.836 in assay [14]; -1.42 in the assay on Lefty1; 1.27 in assay [16]. Also, the composite Z-score in assay [1] is 0.749 (inactive). Also, the z-score was 0.571 in assay [15] and -1.37 (inactive) in assay [17].
